HT1080 IDH1KD tx: toxicity to HT-1080 IDH1 knockdown cells (counter line); HT-1080 IDH1 knockdown viability, ATP luminescence, 48 h; Potency, µM (top dose mostly 46.1 µM), hits mostly cytotoxic; 360,000 compounds, 2% hits
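Viability of IDH1-knockdown HT-1080 fibrosarcoma cells was assessed by CellTiter-Glo after 48 h at 37 °C with titrated compound; concentration-effect curves were classified by fit quality and response size.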
HT1080-NT tox: kills 2HG-producing HT-1080-NT fibrosarcoma cells. Potency, µM (top dose mostly 46.1 µM), hits mostly cytotoxic. 360,000 compounds, 1.6% hits. AID 686970. HT-1080-NT fibrosarcoma viability, CellTiter-Glo ATP luminescence, 48 h;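 further: NT is the 2HG producing partner of a matched IDH1 knockdown line; nearly all actives have a fitted effect of over 55% in size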
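Viability by CellTiter-Glo luminescence after 48 h compound exposure at 37C of HT-1080-NT cells (750/well, RPMI, 5% FBS). % activity scaled between DMSO wells and medium-only wells, then curve-fitted and categorized by curve class.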
KB-V1 MDR tox: kills drug-selected multidrug resistant KB-V1 cells. KB-V1 MDR cells viability, CellTiter-Glo, 72 h. 400,000 compounds, 3.4% hits. AID 1347076. Potency, µM (doses to about 46.1 µM), most hits filed as cytotoxic; further: nearly all actives have a fitted effect of over 60% in size
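Cytotoxicity via CellTiter-Glo luminescence after 72 h compound exposure at 37 degrees C. Cells: drug-selected KB-V1 line, DMEM phenol-red free plus 10% FBS. Compounds tested at multiple concentrations; normalized data fitted to concentration-effect curves.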
TDP1 cell CPT: DT40-hTDP1 cell growth loss with CPT | chicken DT40 Tdp1-/-;hTDP1 cells + 20 nM CPT, ATP luminescence, 48 h | Potency, µM (highest dose often 46.2 µM), usual class: inhibitors | 420,000 compounds, 12% hits | AID 686979; further: nearly all actives have a fitted effect of over 55% in size
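Cell growth measured by CellTiter-Glo luminescence after a minimum 48 h, 37 C compound exposure with 20 nM CPT in Tdp1-knockout DT40 cells stably expressing hTDP1, seeded 400/well; qHTS titration format.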
KB-3-1 tox: KB-3-1 parental cell cytotoxicity. KB-3-1 viability, CellTiter-Glo ATP luminescence, 72 h. Potency, µM (titrated, usually from 46.1 µM), actives largely listed as cytotoxic. 400,000 compounds, 1.4% hits. AID 1347075; further: nearly all actives have a fitted effect of over 60% in size
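Cytotoxicity measured as CellTiter-Glo luminescence after 72 h at 37 C. Compound titrations were pinned onto drug-naive KB-3-1 parental adenocarcinoma cells grown in DMEM with 10% FBS, and normalized data fitted to concentration-response curves.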
TDP1 cell noCPT: qHTS for Inhibitors of human tyrosyl-DNA phosphodiesterase 1 (TDP1): qHTS in cells in absence of CPT | DT40 Tdp1-/- hTDP1 cells, no CPT, ATP luminescence, 48 h | Potency, µM (series often up to 46.2 µM), most hits filed as inhibitors | 420,000 compounds, 15% hits; further: nearly all actives have a fitted effect of over 55% in size
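Growth kinetics read by CellTiter-Glo luminescence after ≥48 hr at 37 °C. Cells: DT40 Tdp1-/- stably carrying human TDP1, 400 per well, compound exposure in the absence of CPT (DMSO vehicle).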
Of the large screens only hits and unclear results are named; the others gave an inactive call. An excerpt weighted towards active compounds, which were near 19% of everything screened. The call rests on the fitted dose curve; in most records, active means well fitted curve in the direction sought with a large enough effect; inconclusive means small, poorly fitted or top-dose-only effect, or another doubt; inactive means no such curve, though single readings can be large; an effect the other way counts as inactive or inconclusive.

COc1ccc(OC)c(N(CC(=O)Nc2ccccc2)S(=O)(=O)c2ccccc2)c1	KB-V1 MDR tox inconclusive, TDP1 cell CPT inconclusive, TDP1 cell noCPT inconclusive
O=C(CSc1nc(C(F)(F)F)cc(=O)[nH]1)Nc1ccc2c(c1)OCCO2	KB-3-1 tox inconclusive
C=C(C)c1cccc(C(C)(C)NC(=O)N2CCN(C(=O)OCC)CC2)c1	none
CC1SC(C)C(=O)N(CC(=O)NCc2ccc(F)cc2)C1=O (centres undefined)	KB-V1 MDR tox inconclusive
CC(C)CC(N)c1csc(Nc2ccc(C(=O)NCCCO)cn2)n1 (centres undefined)	TDP1 cell CPT inconclusive, TDP1 cell noCPT inconclusive
NC(=O)c1nsc(C(=O)N(c2ccccc2)C(C(=O)NCc2ccc(F)cc2)c2ccc(O)cc2)c1N (centres undefined)	TDP1 cell CPT 21µM, TDP1 cell noCPT 18µM
CCc1ccc(-n2c(CSc3nnnn3-c3ccccc3)nc3ccccc3c2=O)cc1	TDP1 cell CPT inconclusive, TDP1 cell noCPT 18µM
O=C(Cn1cc(S(=O)(=O)Cc2ccccc2Cl)c2ccccc21)NCc1ccccc1Cl	TDP1 cell CPT inconclusive, TDP1 cell noCPT inconclusive (no result: HT1080 IDH1KD tx, HT1080-NT tox)
CC(C)N(Cc1ccccc1)C(=O)COC(=O)c1cc[n+]([O-])cc1	none
O=C(Cc1cccs1)Nc1ccc(-c2nc3ccccc3[nH]2)cc1	HT1080 IDH1KD tx inconclusive, HT1080-NT tox inconclusive, TDP1 cell CPT inconclusive, KB-3-1 tox inconclusive, TDP1 cell noCPT 20.6µM
Cc1cc(C)nc(N2CCCC(CCC(=O)NCc3ccc(F)c(F)c3)C2)n1 (centres undefined)	KB-V1 MDR tox inconclusive
CC(C(=O)NCc1ccc(Cl)cc1)n1ccc2cc(S(=O)(=O)N3CCCCCC3)ccc21 (centres undefined)	KB-V1 MDR tox inconclusive, TDP1 cell CPT inconclusive, KB-3-1 tox inconclusive, TDP1 cell noCPT 18.4µM (no result: HT1080 IDH1KD tx, HT1080-NT tox)
CCOc1ccc(NC(=S)Nc2cccc3cnccc23)cc1	KB-V1 MDR tox 15µM, TDP1 cell CPT inconclusive, TDP1 cell noCPT inconclusive
COC(=O)[C@@]12C[C@@H](CC(=O)NCCc3ccccc3OC)C(=O)N(Cc3ccccc3)C1=CCC(C)(C)C2	HT1080 IDH1KD tx inconclusive, HT1080-NT tox inconclusive, KB-V1 MDR tox 12µM, TDP1 cell CPT 21µM, TDP1 cell noCPT inconclusive
Cc1ccc(N2CC(C)Cn3c2nc2c3c(=O)[nH]c(=O)n2C)cc1C (centres undefined)	KB-V1 MDR tox inconclusive, TDP1 cell noCPT inconclusive
Cc1cc(C)cc(N2C(=O)C=CC2=O)c1	HT1080 IDH1KD tx inconclusive, HT1080-NT tox inconclusive, TDP1 cell CPT 0.73µM, KB-3-1 tox inconclusive, TDP1 cell noCPT 0.82µM
Cc1ccc(S(=O)(=O)Nc2ccc3c(c2)n(C)c(=O)n3C)c(C)c1	TDP1 cell CPT inconclusive, TDP1 cell noCPT 21µM
CCN1CCN(c2ncc(C(=O)N3CCN(c4ccccc4OC)CC3)c3ccccc23)CC1	TDP1 cell noCPT inconclusive
Cc1ccc(Sc2cc(C(=O)NCCCN(C)C)c3ccccc3n2)cc1	HT1080 IDH1KD tx 18µM, HT1080-NT tox inconclusive, TDP1 cell noCPT inconclusive
CCc1ccc(OCC2c3cc(OC)c(OC)cc3CCN2C(=O)Cc2ccc(OC)c(OC)c2)cc1 (centres undefined)	TDP1 cell CPT inconclusive, TDP1 cell noCPT inconclusive (no result: HT1080 IDH1KD tx, HT1080-NT tox)
CS(=O)(=O)Nc1cccc(-c2cc(NC=O)c3ncc(-c4ccc(F)cc4)n3c2)c1	HT1080 IDH1KD tx 8.2µM, HT1080-NT tox 11.6µM, KB-V1 MDR tox inconclusive, TDP1 cell CPT 23.1µM, TDP1 cell noCPT inconclusive
CN(C)S(=O)(=O)c1cccc(NC(=O)c2ccc3c(c2)OCCO3)c1	TDP1 cell CPT 15µM, TDP1 cell noCPT 15µM
CC(C)(C)CN1CCNC[C@H]1Cc1cccc2ccccc12	TDP1 cell CPT inconclusive, TDP1 cell noCPT inconclusive
COc1ccc(NC(=O)C2Cc3c(-c4ccc(Cl)cc4)ccnc3O2)cn1 (centres undefined)	HT1080 IDH1KD tx inconclusive, HT1080-NT tox inconclusive, KB-V1 MDR tox inconclusive, TDP1 cell CPT 15µM, TDP1 cell noCPT 21µM
COc1ccc(NC(=O)C(=S)N2CCCC2)cc1	none
COc1ccc(-c2csc(C(O)c3ccc(F)cc3)n2)cc1 (centres undefined)	HT1080 IDH1KD tx inconclusive, HT1080-NT tox inconclusive, TDP1 cell CPT inconclusive, TDP1 cell noCPT inconclusive
O=C(NC1CCCCCCC1)c1ccc2c(c1)OCO2	TDP1 cell noCPT inconclusive

From PubChem
